The campaign covered roughly 5,500 compounds. About 2,000 (36%) were called active. Inconclusive results (about 18%) are left out. No stated cut-off is given here; in the data, active means normalized growth mostly below about 0.91 (no sharp cut-off); inconclusive means no clear call, values can overlap the other calls; inactive means mostly above about 0.92. The list shows a part of the results.
Experiment: chemical genetic growth profiling, strain panel (AID 1159580);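 further: tested at 20 µM; growth read once vehicle control cultures reached saturation at 30 °C; 1 = growth at the plate median or of vehicle wells; lower values mean less growth of the strain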
Conditions: growth OD

Measured: normalized growth

C/C=C/c1ccc2c(c1)OCO2
inactive: S. cerevisiae deletion strains, locus YJR075W, strain HOC1, hits give low values 1.01 | S. cerevisiae deletion strains, locus YKL009W, strain mrt4, hits give low values 1.02 | S. cerevisiae deletion strains, locus YKL068W, hits give low values 1 | S. cerevisiae deletion strains, locus YKL085W, strain MDH1 (second series), hits give low values 1.01 | S. cerevisiae deletion strains, locus YKL085W, strain MDH1, hits give low values 1.01 | S. cerevisiae deletion strains, locus YKL160W, strain elf1, hits give low values 1 | S. cerevisiae deletion strains, locus YKL190W, strain CNB1, hits give low values 1.01 | S. cerevisiae deletion strains, locus YKR001C, strain vps1, hits give low values 1.05 | S. cerevisiae deletion strains, locus YKR026C, strain gcn3, hits give low values 0.997 | S. cerevisiae deletion strains, locus YKR091W, strain srl3, hits give low values 1.01 | S. cerevisiae deletion strains, locus YLL001W, strain dnm1, hits give low values 1.01 | S. cerevisiae deletion strains, locus YLL026W, hits give low values 1.02 | S. cerevisiae deletion strains, locus YLL041C, strain sdh2, hits give low values 1.02 | S. cerevisiae deletion strains, locus YLR027C, strain aat2, hits give low values 1.02 | S. cerevisiae deletion strains, locus YLR039C, strain RIC1, hits give low values 1.07 | S. cerevisiae deletion strains, locus YLR058C, strain SHM2, hits give low values 1.01 | S. cerevisiae deletion strains, locus YLR102C, strain apc9, hits give low values 1.01 | S. cerevisiae deletion strains, locus YLR113W, strain HOG1, hits give low values 0.976 | S. cerevisiae deletion strains, locus YLR221C, strain rsa3, hits give low values 0.994 | S. cerevisiae deletion strains, locus YLR258W, strain gsy2, hits give low values 1.02 | S. cerevisiae deletion strains, locus YLR262C, strain YPT6 (second series), hits give low values 1 | S. cerevisiae deletion strains, locus YLR262C, strain YPT6, hits give low values 1.05 | S. cerevisiae deletion strains, locus YLR268W, strain sec22, hits give low values 1.04 | S. cerevisiae deletion strains, locus YLR320W, strain mms22, hits give low values 1.01 | S. cerevisiae deletion strains, locus YLR330W, strain CHS5, hits give low values 1.02 | S. cerevisiae deletion strains, locus YLR342W, strain FKS1 (second series), hits give low values 1.03 | S. cerevisiae deletion strains, locus YLR342W, strain FKS1, hits give low values 1.02 | S. cerevisiae deletion strains, locus YLR357W, strain rsc2, hits give low values 1.03 | S. cerevisiae deletion strains, locus YLR370C, strain arc18, hits give low values 1.02 | S. cerevisiae deletion strains, locus YLR371W, strain rom2, hits give low values 1.01 | S. cerevisiae deletion strains, locus YLR384C, strain iki3, hits give low values 1.03 | S. cerevisiae deletion strains, locus YLR418C, strain cdc73, hits give low values 1 | S. cerevisiae deletion strains, locus YML016C, strain PPZ1, hits give low values 1.01 | S. cerevisiae deletion strains, locus YML032C, strain rad52, hits give low values 0.996 | S. cerevisiae deletion strains, locus YML120C, strain ndi1, hits give low values 1.03 | S. cerevisiae deletion strains, locus YML124C, strain tub3, hits give low values 1 | S. cerevisiae deletion strains, locus YMR058W, strain fet3, hits give low values 1.02 | S. cerevisiae deletion strains, locus YMR078C, strain ctf18, hits give low values 1.01 | S. cerevisiae deletion strains, locus YMR125W, strain sto1, hits give low values 1.03 | S. cerevisiae deletion strains, locus YMR129W, hits give low values 1.02 | S. cerevisiae deletion strains, locus YMR205C, strain PFK2, hits give low values 1.02 | S. cerevisiae deletion strains, locus YMR223W, strain ubp8, hits give low values 0.99 | S. cerevisiae deletion strains, locus YMR231W, strain pep5, hits give low values 1.02 | S. cerevisiae deletion strains, locus YMR263W, strain SAP30, hits give low values 1.01 | S. cerevisiae deletion strains, locus YMR307W, strain GAS1, hits give low values 0.986 | S. cerevisiae deletion strains, locus YNL067W, strain RPL9B, hits give low values 1.01 | S. cerevisiae deletion strains, locus YNL071W, strain lat1, hits give low values 1.02 | S. cerevisiae deletion strains, locus YNL153C, strain GIM3, hits give low values 1.03 | S. cerevisiae deletion strains, locus YNL183C, strain NPR1, hits give low values 0.948 | S. cerevisiae deletion strains, locus YNL209W, strain ssb2, hits give low values 1.02 | S. cerevisiae deletion strains, locus YNL233W, strain BNI4, hits give low values 1.02 | S. cerevisiae deletion strains, locus YNL248C, strain rpa49, hits give low values 0.998 | S. cerevisiae deletion strains, locus YNL250W, strain rad50, hits give low values 1.01 | S. cerevisiae deletion strains, locus YNL271C, strain bni1, hits give low values 1.01 | S. cerevisiae deletion strains, locus YNL298W, strain CLA4, hits give low values 1.01 | S. cerevisiae deletion strains, locus YNL307C, strain MCK1, hits give low values 1.02 | S. cerevisiae deletion strains, locus YNL322C, strain KRE1 (second series), hits give low values 1.02 | S. cerevisiae deletion strains, locus YNL322C, strain KRE1, hits give low values 1.01 | S. cerevisiae deletion strains, locus YNR049C, strain mso1, hits give low values 1.02 | S. cerevisiae deletion strains, locus YNR052C, strain pop2, hits give low values 0.996 | S. cerevisiae deletion strains, locus YOL006C, strain TOP1, hits give low values 1.16 | S. cerevisiae deletion strains, locus YOL012C, strain htz1 1.12 | S. cerevisiae deletion strains, locus YOL147C, strain pex11, hits give low values 1 | S. cerevisiae deletion strains, locus YOR001W, strain rrp6, hits give low values 1.01 | S. cerevisiae deletion strains, locus YOR061W, strain CKA2, hits give low values 1.01 | S. cerevisiae deletion strains, locus YOR069W, strain VPS5, hits give low values 1.01 | S. cerevisiae deletion strains, locus YOR070C, strain gyp1, hits give low values 1.02 | S. cerevisiae deletion strains, locus YOR080W, strain dia2, hits give low values 1.03 | S. cerevisiae deletion strains, locus YOR083W, strain WHI5, hits give low values 0.993 | S. cerevisiae deletion strains, locus YOR106W, strain vam3, hits give low values 1.01 | S. cerevisiae deletion strains, locus YOR136W, strain idh2, hits give low values 0.999 | S. cerevisiae deletion strains, locus YOR144C, strain elg1, hits give low values 0.998 | S. cerevisiae deletion strains, locus YOR184W, strain ser1, hits give low values 0.994 | S. cerevisiae deletion strains, locus YOR231W, strain MKK1, hits give low values 0.959 | S. cerevisiae deletion strains, locus YOR265W, strain rbl2, hits give low values 1.02 | S. cerevisiae deletion strains, locus YOR270C, strain vph1, hits give low values 1.03 | S. cerevisiae deletion strains, locus YOR290C, strain snf2, hits give low values 0.999 | S. cerevisiae deletion strains, locus YOR316C, strain cot1, hits give low values 1.01 | S. cerevisiae deletion strains, locus YPL051W, strain arl3, hits give low values 1.01 | S. cerevisiae deletion strains, locus YPL055C, strain LGE1, hits give low values 1.03 | S. cerevisiae deletion strains, locus YPL078C, strain atp4, hits give low values 1.01 | S. cerevisiae deletion strains, locus YPL106C, strain sse1, hits give low values 1 | S. cerevisiae deletion strains, locus YPL240C, strain hsp82, hits give low values 1.02 | S. cerevisiae deletion strains, locus YPL241C, strain CIN2, hits give low values 1.01 | S. cerevisiae deletion strains, locus YPL256C, strain CLN2, hits give low values 0.962 | S. cerevisiae deletion strains, locus YPR119W, strain clb2, hits give low values 1.01 | S. cerevisiae deletion strains, locus YPR141C, strain kar3, hits give low values 1.01 | S. cerevisiae deletion strains, locus YPR163C, strain tif3, hits give low values 1 | S. cerevisiae deletion strains, locus YPR167C, strain met16, hits give low values 1.02 | S. cerevisiae deletion strains, strain wtn01, hits give low values 1.06 | S. cerevisiae strains, strain wild type, hits give low values 1.01
